From PubChem BioAssay AID743279 (National Center for Advancing Translational Sciences (NCATS), 2014)
The whole screen tested about 360,000 compounds, of which about 17,000 (4.7%) were called active. Roughly 5% stayed inconclusive and do not appear here. The sample as a whole holds a higher share of actives than the screen did. Unmarked numbers belong to inactive results. No stated cut-off is given here; in the data, active means activity change below about -50%; inconclusive means mostly about -30% to -49%; inactive means weaker than that.
On the % scale 0 is the no-effect control and ±100 the full control effect.

Assay: qHTS for Inhibitors of Inflammasome Signaling: IL-1-beta AlphaLISA Primary Screen
Conditions: THP-1 LPS/ATP IL-1B secretion, 16 h; at 57.5 µM, stronger effect = lower value
Outline: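 Secreted IL-1B measured by AlphaLISA bead assay after 16 h compound exposure of THP-1 cells; compounds (final up to 57.5 uM) added 1 h before LPS (250 ng/mL) and ATP (1.25 mM) stimulation; lower signal means less secretion.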
With `CCc1nc2ccc(C(=O)N(C)CCN(C)C)cn2c1N(CC)CCOC` the activity change was -19.3%. In the case of `CCc1ccc(NC(=O)CN2CCC(C(=O)c3ccc(OC)cc3)CC2)cc1`, the activity change is reported as -20.7%. `CSc1ncc(Cl)c(C(=O)Nc2cc(C)ccc2C)n1` showed an activity change of 25.6%. `COc1ccc(C2CC(c3cccs3)=NN2C(=O)CSc2nncs2)cc1OC` (centres undefined) gave an activity change of -14.9%. With `CCN(C(=O)COc1ccc(C(=O)c2ccccc2)cc1)c1ccccc1` the activity change was -69.8% (active). For `O=C(OCc1cn([C@@H]2C[C@H](c3ccc(Cl)cc3)N(Cc3cccs3)C[C@H]2O)nn1)c1ccccc1`, the activity change was 10.7%. In the case of `COc1cccc(/C=C/C(=O)OCC(=O)N2CCN(c3ccccc3)CC2)c1`, the activity change is reported as -25.8%. In the case of `CN(Cc1ccccc1F)c1cc2c(c3c1ccn3C)C1CCC2O1` (centres undefined), the activity change is reported as 38.3%. For `Cc1cc(F)ccc1S(=O)(=O)Nc1ccc(C(=O)N(C)Cc2ccco2)cc1`, the activity change was -8.26%. With `OC(COc1ccccc1)CN1CCN(c2cccc(Cl)c2)CC1` (centres undefined) the activity change was 14.3%. `COc1ccc(NS(=O)(=O)c2cc(C(=O)Nc3ccccc3C(=O)O)ccc2C)cc1` gave an activity change of 11.7%. `O=C(Nc1ccc(F)cc1)N1CCN(c2ccc(F)cc2)CC1` showed an activity change of 2.96%. Work on `O=C(CSc1nnnn1-c1ccccc1)NCc1ccco1` yielded an activity change of 2.34%. Work on `COc1cccc(-c2cc(NC(C)=O)c3ncc(-c4cccc(C(C)=O)c4)n3c2)c1` yielded an activity change of 7.02%. In the case of `O=C(CC(c1ccccc1)c1ccccc1)NCC(O)c1ccc([N+](=O)[O-])cc1` (centres undefined), the activity change is reported as -69.4% (active). In the case of `CCOc1ccc(OCc2cccc(C(=O)N(CC)CC)c2)cc1`, the activity change is reported as 0%. With `COc1ccc(CCn2c(=N)c(C(=O)NCc3ccco3)cc3c(=O)n4cccc(C)c4nc32)cc1` the activity change was -53.7% (active). `CCNC(=O)C1(C)CCCN(Cc2noc(-c3ccccc3OC)n2)C1` (centres undefined) showed an activity change of -5.34%. `Cc1ccc(OCC(=O)OC(C)CN(C)Cc2ccccc2)cc1` (centres undefined) showed an activity change of 11.3%. `O=S1(=O)CC(N2CCSCC2)CN1Cc1cn(Cc2cccc(Cl)c2)nn1` (centres undefined) gave an activity change of -25.6%. `O=C(NNC(=O)C1CCCC1)c1ccc(F)cc1` showed an activity change of -5.32%. With `O=C1C(Cl)=C(Oc2ccccc2)C(=O)c2ccccc21` the activity change was -18%. With `COc1ccc(CNC(=O)C2(CC3CC(c4ccccc4)=NO3)CCN(C(=O)c3cccc(O)c3)CC2)cc1` (centres undefined) the activity change was -61.2% (active). Work on `O=C(NCc1cccc(CNC(=O)Nc2cccc(O)c2)c1)Nc1cccc(O)c1` yielded an activity change of -13%. For `O=C(c1ccc(OC2CCN(C/C=C/c3ccc(F)cc3)CC2)cc1)N1CCCCC1`, the activity change was -63.7% (active). `COc1cccc(/C=N/NC(=O)CNC(=O)c2ccc(S(=O)(=O)N3CCOCC3)cc2)c1OC` showed an activity change of -0.608%. Work on `OCC1(CCOc2ccccc2)CCN(Cc2cn[nH]c2-c2ccccc2)CC1` yielded an activity change of -2.13%. With `C=CCn1c2ccccc2c2nnc(SCc3[nH]c(=O)[nH]c3C(=O)CCCCC(=O)OCC)nc21` the activity change was -80.5% (active). With `Cc1ccc2cc(CN(c3ccc(C)c(C)c3)S(C)(=O)=O)c(=O)[nH]c2c1` the activity change was -25.8%. With `CCN(CC)S(=O)(=O)c1ccc(NC(=O)c2cccnc2Cl)c(NC(=O)c2cccnc2Cl)c1` the activity change was -102% (active). `O=C(Nc1cccc(S(=O)(=O)NC2=NCCC2)c1)C1CCCCC1` showed an activity change of 23.8%. In the case of `O=C(CN1CCN(Cc2ccccc2)CC1)Nc1ccc(F)c(F)c1`, the activity change is reported as -7.81%. In the case of `CCN(CC(=O)NCCCN1CCOCC1)S(=O)(=O)c1cc(Cl)ccc1Cl`, the activity change is reported as -11.7%. `O=C(NCc1ccccc1)c1onc(CSc2ccncc2)c1C(=O)NCc1ccccc1` gave an activity change of 39.9%. For `COc1ccc(/C=C/C(=O)c2ccc(OC)cc2O)cc1`, the activity change was -98.1% (active). Work on `Cc1ccc2nc(SCC(=O)N3CCN(c4ccccc4)CC3)nc(=O)n2c1` yielded an activity change of -22.4%. `Cc1oc2c(c1C(=O)N1CCOCC1)C(=O)c1ccccc1C2=O` showed an activity change of -0.813%. `CCCCn1c(N)c(N(CCOC)C(=O)CSCC(=O)Nc2cccc(C)c2)c(=O)[nH]c1=O` gave an activity change of 9.86%. Work on `CCOc1ccc(CCN2C(=O)C(=O)N([C@@H](Cc3ccc(O)cc3)CN3CCC[C@H]3CN3C(=O)C(=O)NC[C@@H]3CC(C)C)C[C@@H]2Cc2ccccc2)cc1` yielded an activity change of 13.9%. In the case of `CC1=C(C(=O)N2CCOCC2)CC(CC(=O)NCCN2CCOCC2)C(=O)N1CCC1=CCCCC1` (centres undefined), the activity change is reported as 11.4%. In the case of `CSC1=N/C(=C\C=C\c2cccs2)C(=O)S1`, the activity change is reported as -92.1% (active). For `CCCCCCCNC(=O)C1(CC2CC(c3cccc(Br)c3)=NO2)CCN(C(=O)c2cc(OCC)c(OCC)c(OCC)c2)CC1` (centres undefined), the activity change was -24.2%. `CCc1ccc2c(c1)cc(CN(C(=S)Nc1ccccc1Cl)C1CC1)c1nnnn12` gave an activity change of 14.3%. `COc1ccc(-n2c(-c3ccc(Cl)cc3)n[nH]c2=S)c(OC)c1` showed an activity change of -15.4%.
